Source: PubChem BioAssay (Fisher Drug Discovery Resource Center)
Only some compounds are listed: those with a hit (about 0.3% of all), similar ones and a draw of the others.
hcGAS inh: Primary biochemical luminescence assay for human cyclic GMP-AMP synthase inhibitors | AID 1259398, 2018 | Q8N884 | 290,000 tested, 0.081% active | recombinant h-cGAS, ATP depletion, Kinase-Glo luminescence | inhibition, % at 12.5 µM
mcGAS inh: cyclic GMP-AMP synthase inhibitors, mouse, primary biochemical chemiluminescence. recombinant cGAS, Kinase-Glo ATP depletion luminescence. inhibition, % at 12.5 µM. 160,000 tested, 0.15% active. AID 1259399, 2018
Target sequence (Q8C6L5 whole entry, looked up): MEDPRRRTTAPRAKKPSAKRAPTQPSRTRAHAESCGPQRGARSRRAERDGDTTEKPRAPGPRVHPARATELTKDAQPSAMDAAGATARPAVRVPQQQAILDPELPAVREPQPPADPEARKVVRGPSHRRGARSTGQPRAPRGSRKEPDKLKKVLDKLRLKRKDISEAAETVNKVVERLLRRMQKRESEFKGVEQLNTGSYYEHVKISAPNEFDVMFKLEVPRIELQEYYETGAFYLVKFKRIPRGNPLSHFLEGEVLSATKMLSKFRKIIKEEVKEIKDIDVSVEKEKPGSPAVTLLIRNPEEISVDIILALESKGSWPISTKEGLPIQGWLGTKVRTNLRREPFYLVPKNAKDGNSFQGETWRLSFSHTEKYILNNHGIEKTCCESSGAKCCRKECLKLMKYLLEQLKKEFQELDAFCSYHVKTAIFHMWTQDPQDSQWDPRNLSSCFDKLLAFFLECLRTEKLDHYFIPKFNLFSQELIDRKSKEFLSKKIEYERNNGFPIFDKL
NPYLR7 ag: agonists of mosquito NPYLR7 receptor, primary screen, cell-based, Aedes aegypti, calcium fluorescence, mosquito biting behavior | Aedes aegypti neuropeptide Y-like receptor 7 (NPYLR7) | HEK293T NPYLR7/Galpha15, GCaMP6s calcium fluorescence | activation, % at 10 µM | 270,000 tested, 0.15% active; in the data active = activation above about 40%
Large screens that a line does not name were inactive. Cut-off read from the data, not from the text of the source, unless noted: active = inhibition above about 40%; inactive = the rest.

COc1ccc2o/c(=N\NC(N)=S)c(-c3nc4ccccc4[nH]3)cc2c1	none (no result: mcGAS inh)
O=C(CSc1nc(=O)n(CCCO)c2c1CCC2)Nc1cccc(F)c1	none
O=c1oc2c(CN3CCN(CCO)CC3)c(O)ccc2cc1-c1nc2ccccc2s1	NPYLR7 ag 65.6 (no result: mcGAS inh)
O=C1c2ccccc2C(=O)C1c1nccc2ccccc12	none (no result: mcGAS inh)
COc1cc(NC(=O)CCl)c(OC)cc1Cl	none (no result: mcGAS inh)
Cc1ccc(Nc2nc(NCCN(C)C)nc3nccnc23)c(C)c1	none (no result: mcGAS inh)
COc1ccc(/C=C2\N=C(c3cccc(F)c3)OC2=O)c(OC)c1	none
COCc1nc(C)nc(N2CCN(C(=O)C(C)C)CC2)c1Cc1cc(C)ccc1C	none
CN1C(=CC=C2C(=O)Oc3ccccc3C2=O)C(C)(C)c2ccccc21	NPYLR7 ag 49 (no result: mcGAS inh)
COc1ccc(/C=C2\Oc3c(ccc4c3CN(CC3CCCO3)CO4)C2=O)cc1OC (stereo unspecified)	NPYLR7 ag 88
Cc1nc(NC(=O)C(C)OC(=O)C2CCN(C(=O)C3CC3)CC2)sc1C (stereo unspecified)	none (no result: mcGAS inh)
COc1ccc(N=C(N)N)cc1	none (no result: mcGAS inh)
c1ccc(CNc2nc(NCCc3ccncc3)c3sccc3n2)cc1	NPYLR7 ag 59 (no result: mcGAS inh)
COC(=O)c1cc(-c2ccccc2)sc1NC(=O)CCCl	none
N#Cc1c(N)oc(-c2cccs2)c1-c1cccs1	hcGAS inh 55 (no result: mcGAS inh)
COC(=O)n1c(=S)oc2cc(Cl)ccc21	mcGAS inh 40.2
Cn1cc(CCC(=O)N2CCOC(CCCc3ccccc3)C2)cn1 (stereo unspecified)	none (no result: mcGAS inh)
O=c1c(O)c(-c2ccc(O)cc2O)oc2cc(O)cc(O)c12	none
COCCNC(=O)C(C1CCCC1)N1CCN(C(=O)c2ccc(C(F)(F)F)cc2)CC1 (stereo unspecified)	none
O=C1CSC(=S)N1N=Cc1ccc([N+](=O)[O-])o1	mcGAS inh 58.8
CCCCN(CC(=O)Nc1c(-c2ccccc2)c(C)nn1-c1ccccc1C)S(=O)(=O)c1ccc(F)cc1	NPYLR7 ag 48
COc1ccc(CCn2c(-c3c(OC)ccc4ccccc34)nc3ccc(Br)cc3c2=O)cc1	none
CCCn1ccc2cc(NS(=O)(=O)c3c(C)noc3C)ccc21	none (no result: mcGAS inh)
COc1nccnc1-c1ccc(NC(C)=O)cc1	none (no result: mcGAS inh, NPYLR7 ag)
COc1cccc(CN2C(=O)c3cccc(N)c3C2=O)c1	NPYLR7 ag 43 (no result: mcGAS inh)
COc1ccc(/C=C2/SC(=S)N(CC(=O)O)C2=O)cc1OC	none
Cc1cc(C)n(-c2nc3c(c(=O)n2CC(=O)N(C)c2ccccc2)CCCC3)n1	none (no result: NPYLR7 ag)
O=C(Nc1cccc(C(=O)Nc2ccc(S(=O)(=O)O)c3cc(S(=O)(=O)O)cc(S(=O)(=O)O)c23)c1)Nc1cccc(C(=O)Nc2ccc(S(=O)(=O)O)c3cc(S(=O)(=O)O)cc(S(=O)(=O)O)c23)c1	mcGAS inh 86
CS(=O)(=O)c1ccccc1S(=O)(=O)Nc1cccc(Cl)c1F	none
Cc1cc2c(c(-c3ccc4c(cnn4C)c3)c1)OC(CN)C2 (stereo unspecified)	NPYLR7 ag 76 (no result: mcGAS inh)
COCCCNCc1c(-c2ccccc2)noc1N1CCc2ccccc2C1	none (no result: mcGAS inh)
O=C(CSc1nnc(C2CC2)n1C1CC1)c1ccc2c(c1)CCC2	none (no result: mcGAS inh)
O=C(O)CN1C(=O)/C(=C\c2ccc(O)c(O)c2)SC1=S	none
CC(c1nnc(SCc2ccn(C)c(=O)c2)n1-c1ccc(F)cc1)N(C)C (stereo unspecified)	none
Cc1cnc(NC(=O)c2cccc(OC(F)F)c2)s1	none (no result: mcGAS inh)
CCc1nn(-c2ccccc2Cl)c(CC)c1C(=O)NCc1ccccn1	none
Brc1c(Br)c(Br)c2n[nH]nc2c1Br	hcGAS inh 41, mcGAS inh 84
Cc1ccc(C)c(CC(=O)N(CCC#N)C2CC2)c1	none (no result: mcGAS inh)
O=C(Nc1nnc(SCC2CC2)s1)C1CCCC1	none
COCc1cn(C2CCN(C(=O)Nc3c(F)cccc3F)CC2)nn1	none (no result: mcGAS inh)
COc1c(Cl)cccc1NC(=O)NCc1nc(C)c(C)s1	none (no result: mcGAS inh, NPYLR7 ag)
COc1ccc(N2C(=O)/C(=C\c3ccc[nH]3)N(C)C2=S)c([N+](=O)[O-])c1	NPYLR7 ag 45.6
CN(c1ccccc1)S(=O)(=O)c1cccc(NS(=O)(=O)c2cc(Cl)ccc2Cl)c1	none (no result: mcGAS inh)
CSC(=S)N/N=C(/c1ccccc1)c1ccccn1	hcGAS inh 64
CCOc1cc(-c2nn(CN3CCOCC3)c(=S)o2)cc(OCC)c1OCC	none (no result: mcGAS inh)
O=C1/C(=C/c2csnn2)CCOc2cc(Br)ccc21	mcGAS inh 53
C[N+]1=C(CC=Nc2ccccc2)SCC1	none (no result: mcGAS inh)
CN(C)c1nc2c(c(=O)[nH]1)CCN(C(=O)c1ccccc1-c1ncc[nH]1)C2	none
